Test results as given in the supplement of paper PMC4466236.
In all, about 33,000 sequences were measured (“E-score (dimensionless, -0.5 to 0.5)”: median about -0.058, highest 2% from about 0.35 on). The full list was thinned out, with the highest values kept by preference.

Test system: MvaT
Assay: PBM 8-mer E-score (mean of HK and ME arrays) (E-score (dimensionless, -0.5 to 0.5)); higher = stronger relative binding preference
Outline: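 Reported values are rank-based E-scores, taken as the mean of two universal arrays and parsed with a custom script. Each 8-mer score falls between -0.5 and 0.5. The arrays, ME and HK, were double-stranded 60-mers with a constant 25-mer primer region and a variable 35-mer region covering all 8-mers. They were probed, by an earlier protocol, with full-length P. aeruginosa MvaT carrying an N-terminal glutathione S-transferase fusion.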

Sequence	PBM 8-mer E-score
AACATGTC	-0.0784
ACAAGTTA	0.338
AGATAACG	0.0641
TGTTTAAA	0.387
AATATTTC	0.404
CTGTTTAA	0.302
CAAGCAGG	-0.0598
AGATTGAC	-0.15
GGGTATTA	0.288
CATAATGG	0.178
CATAATGA	0.233
CGATAGGA	-0.177
ACGCGTCG	-0.0515
AACATATT	0.392
CATAAGTA	0.315
GATGTATA	0.289
CAGGCAGG	-0.314
CAACCCGA	-0.0421
CAACTCCA	-0.0538
CCTGATGC	-0.163
GAGTACAC	-0.00583
AGGCACCT	-0.217

Sequence	PBM 8-mer E-score
ATCGCCAT	0.016
AATTCTAC	0.188
CACTTCGC	-0.174
ATATGTTC	0.231
GAAATGAA	0.17
CCTACAGC	-0.247
GATTATAC	0.223
AACTTATT	0.398
GGACTTTA	-0.06
TAGTGAGA	0.0304
CCTAAATA	0.226
GTAACTGA	0.199
CTATCCAG	-0.0225
CGATATAC	0.219
AGCCGCAA	-0.0521
CGCCTACG	-0.307
AACTTAGG	0.182
ACTAATTA	0.45
TACCTCAA	0.05
ATAAACTA	0.356
CTTACGCA	-0.158
AACGTTTG	0.0612

Sequence	PBM 8-mer E-score
GAGTTAAA	0.25
CGTAATAG	0.173
ACTTATTG	0.29
AAGCGTCA	-0.00559
AATTAATT	0.469
CAATATAA	0.404
TAGTAATA	0.352
AGCGCGCG	-0.184
CCCTAAGG	-0.289
CTGCCACC	-0.166
CTTTATAA	0.344
ATCCCGCC	-0.0462
AGTTATAA	0.43
ATTATTGC	0.292
AGAAATAA	0.37
GAAATTAA	0.331
ATATTTTG	0.319
AAATTAAA	0.399
AAAAATGT	0.0973
TTAATGAA	0.393
GTAGTTTA	0.297
GTTATTAA	0.383

Sequence	PBM 8-mer E-score
TCCTGTCA	-0.158
GCCTTGGA	-0.206
GCCTGACA	-0.188
ACTATTAA	0.411
ATAATGGG	0.229
ATTTTTTC	0.132
AGATATTG	0.191
AAGCAGCC	-0.138
AGTATAAC	0.36
GAAAATAC	0.134
CTAAATGA	0.126
GGTAATAC	0.249
AACCGCAA	0.00741
ACGTGGCC	-0.18
GCTCACAC	-0.19
GTAAATAA	0.366
CCATATTC	0.161
AATTTATC	0.276
CCTAATGA	-0.254
CTTTTCTC	-0.00236
GTATGAAA	0.222
